What all share (conditions): modulator concentration 10 µM
Assay [1] relates to RAW-Dual (murine macrophage reporter line). Briefly: NF-kB reporter (SEAP) activity fold change vs agonist alone; higher = enhanced NF-kB activity. The procedure, abridged: (§1)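 Overnight stimulation with a PRR agonist followed pre-incubation for 1 hour at 37 °C with compound at 10 μM final. This was done in RAW-Dual murine macrophage reporter cells seeded at 50 000 per well in 384-well plates. NF-κB (SEAP, QUANTI-Blue absorbance at 620 nm) and IRF (Lucia luciferase, QUANTI-Luc luminescence) were read from the supernatant. Each reporter's fold change relative to the mean agonist-only control on the same plate was averaged over replicate plates.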

The test system is the same in assay [2]. Briefly: IRF reporter (Lucia luciferase) activity fold change vs agonist alone; higher = enhanced IRF activity. In outline: as §1
Assay [3] has the same test system. As to the kind of experiment: viability score (confluency relative to resting cells, overnight) (fraction); higher = more viable, active = viable (0.7 or more). The procedure, abridged: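 Confluency was the readout: RAW-Dual macrophages were imaged with IncuCyte after an overnight exposure to compound at 10 μM final. IncuCyte software produced two masks over all imaged wells. The viability score expresses confluency against resting cells, and both masks had to exceed 70% of resting cells for a compound to meet the cutoff.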

[4] abbreviates: agonist: CpG ODN 1826 0.5 ug/mL.

± gives the standard deviation.

`CC1(C)CC(=O)C2=C(C1)OC(N)=C(C#N)C21CCCC1`: the NF-kB reporter in assay [1] (setting [4]) came to 1.04 ± 0.18; in assay [1] (agonist: LPS 0.1 ug/mL) it was 0.94 ± 0.08; in assay [1] (agonist: MPLA […]), 0.933 ± 0.072. The IRF reporter was determined as 0.91 ± 0.025 in assay [2] (agonist: 3'3'-cGAMP 10 ug/mL), 1.13 ± 0.15 in assay [2] (agonist: LPS 0.1 ug/mL) and 1.3 ± 0.13 in assay [2] (agonist: MPLA […]). Further, the viability score in assay [3] is 1 (active).

With `O=C(c1ccccc1)c1cc([N+](=O)[O-])ccc1N1CCOCC1`, the figures for the NF-kB reporter in assay [1] (setting [4]), in assay [1] (agonist: LPS 0.1 ug/mL) and in assay [1] (agonist: MPLA […]) were 2.4 ± 0.19, 1.15 ± 0.069 and 1.88 ± 0.13, respectively. Moreover, the IRF reporter in assay [2] (agonist: 3'3'-cGAMP 10 ug/mL) came out at 0.297 ± 0.03; in assay [2] (agonist: LPS 0.1 ug/mL), 1.65 ± 0.12; in assay [2] (agonist: MPLA […]), 1.48 ± 0.32. Also, the viability score in assay [3] was 0.739 (active).

On to `O=C(C=Cc1ccc(-c2cccc(Cl)c2)o1)c1ccc(Cl)cc1`, for which the values for the NF-kB reporter in assay [1] (setting [4]), in assay [1] (agonist: LPS 0.1 ug/mL) and in assay [1] (agonist: MPLA […]) were 0.755 ± 0.085, 0.746 ± 0.038 and 0.857 ± 0.079, respectively. Besides, the IRF reporter was 0.446 ± 0.031 in assay [2] (agonist: 3'3'-cGAMP 10 ug/mL), 0.896 ± 0.058 in assay [2] (agonist: LPS 0.1 ug/mL) and 0.724 ± 0.14 in assay [2] (agonist: MPLA […]). Further, the viability score in assay [3] was 0.957 (active).

On to `Oc1ccc(C=Cc2cc(O)cc(O)c2)cc1`, for which the NF-kB reporter in assay [1] (setting [4]) was 0.984 ± 0.074; in assay [1] (agonist: LPS 0.1 ug/mL), 0.848 ± 0.042; in assay [1] (agonist: MPLA […]), 1.23 ± 0.029. The IRF reporter in assay [2] (agonist: 3'3'-cGAMP 10 ug/mL) turned out to be 0.493 ± 0.028; in assay [2] (agonist: LPS 0.1 ug/mL) it was 0.48 ± 0.087; in assay [2] (agonist: MPLA […]), 0.403 ± 0.084. For the same compound, the viability score in assay [3] is 0.904 (active).

For `COc1ccc(N(CC(=O)NCCSCc2cccc(Cl)c2)S(C)(=O)=O)cc1Cl`, the NF-kB reporter turned out to be 0.917 ± 0.073 in assay [1] (setting [4]), 0.98 ± 0.065 in assay [1] (agonist: LPS 0.1 ug/mL) and 0.831 ± 0.05 in assay [1] (agonist: MPLA […]). In addition, the IRF reporter in assay [2] (agonist: 3'3'-cGAMP 10 ug/mL) came out at 1.11 ± 0.031; in assay [2] (agonist: LPS 0.1 ug/mL) it was 1.08 ± 0.12; in assay [2] (agonist: MPLA […]), 0.974 ± 0.098. Also, the viability score in assay [3] was 1 (active).

Take `O=C(NN=Cc1ccc(O)c(O)c1)c1cc2ccccc2cc1O`: the NF-kB reporter was 0.35 ± 0.03 in assay [1] (setting [4]), 0.729 ± 0.075 in assay [1] (agonist: LPS 0.1 ug/mL) and 0.589 ± 0.038 in assay [1] (agonist: MPLA […]). For the same compound, the IRF reporter is 0.229 ± 0.017 in assay [2] (agonist: 3'3'-cGAMP 10 ug/mL), 0.909 ± 0.072 in assay [2] (agonist: LPS 0.1 ug/mL) and 0.794 ± 0.18 in assay [2] (agonist: MPLA […]). Moreover, the viability score in assay [3] is 0.997 (active).

With `Oc1nc(O)nc(N(c2ccccc2)c2ccccc2)n1`, the NF-kB reporter is 1.18 ± 0.095 in assay [1] (setting [4]), 1.02 ± 0.098 in assay [1] (agonist: LPS 0.1 ug/mL) and 1.02 ± 0.09 in assay [1] (agonist: MPLA […]). In addition, the figures for the IRF reporter in assay [2] (agonist: 3'3'-cGAMP 10 ug/mL), in assay [2] (agonist: LPS 0.1 ug/mL) and in assay [2] (agonist: MPLA […]) were 1 ± 0.13, 1.09 ± 0.15 and 1.08 ± 0.29, respectively. Besides, the viability score in assay [3] was 1 (active).

As for `O=C(Cc1ccc(F)cc1)NCC1CCCN1c1ccccc1` (stereo unspecified), the NF-kB reporter in assay [1] (setting [4]) stood at 1.21 ± 0.11; in assay [1] (agonist: LPS 0.1 ug/mL), 1.1 ± 0.083; in assay [1] (agonist: MPLA […]), 1.09 ± 0.029. Besides, the IRF reporter stood at 0.677 ± 0.043 in assay [2] (agonist: 3'3'-cGAMP 10 ug/mL), 1.12 ± 0.077 in assay [2] (agonist: LPS 0.1 ug/mL) and 0.893 ± 0.13 in assay [2] (agonist: MPLA […]). In addition, the viability score in assay [3] was 0.992 (active).

As for `O=C(Cn1ncccc1=O)N1Cc2cnc(N3CCOCC3)nc2C1`, the results for the NF-kB reporter in assay [1] (setting [4]), in assay [1] (agonist: LPS 0.1 ug/mL) and in assay [1] (agonist: MPLA […]) were 0.942 ± 0.082, 1.1 ± 0.1 and 0.938 ± 0.042, respectively. Besides, the results for the IRF reporter in assay [2] (agonist: 3'3'-cGAMP 10 ug/mL), in assay [2] (agonist: LPS 0.1 ug/mL) and in assay [2] (agonist: MPLA […]) were 0.956 ± 0.058, 1.16 ± 0.21 and 1.09 ± 0.31, respectively. For the same compound, the viability score in assay [3] was 0.998 (active).

As for `Cc1ccc(Nc2ccc(NC(=O)C(C)C)cc2)nn1`, the NF-kB reporter in assay [1] (setting [4]) was found to be 0.988 ± 0.042; in assay [1] (agonist: LPS 0.1 ug/mL), 0.993 ± 0.082; in assay [1] (agonist: MPLA […]), 1.11 ± 0.07. In addition, the IRF reporter in assay [2] (agonist: 3'3'-cGAMP 10 ug/mL) is 1.05 ± 0.048; in assay [2] (agonist: LPS 0.1 ug/mL), 1.2 ± 0.26; in assay [2] (agonist: MPLA […]) it was 1.29 ± 0.44. For the same compound, the viability score in assay [3] was 0.981 (active).

Consider `O=C(CSc1ccc2ccccc2n1)NC1=NCCS1`, for which the values for the NF-kB reporter in assay [1] (setting [4]), in assay [1] (agonist: LPS 0.1 ug/mL) and in assay [1] (agonist: MPLA […]) were 0.89 ± 0.051, 0.986 ± 0.062 and 0.972 ± 0.06, respectively. Further, the IRF reporter in assay [2] (agonist: 3'3'-cGAMP 10 ug/mL) is 0.968 ± 0.033; in assay [2] (agonist: LPS 0.1 ug/mL), 1.2 ± 0.077; in assay [2] (agonist: MPLA […]) it was 0.958 ± 0.23. In addition, the viability score in assay [3] is 1.01 (active).

For `CCOC(=O)C1=C(C)NC(C)=C(C(=O)OCC)C1c1ccc(Cl)cc1`, the NF-kB reporter in assay [1] (setting [4]) was 0.3 ± 0.023; in assay [1] (agonist: LPS 0.1 ug/mL), 0.27 ± 0.019; in assay [1] (agonist: MPLA […]), 0.748 ± 0.026. In addition, the IRF reporter came to 0.743 ± 0.061 in assay [2] (agonist: 3'3'-cGAMP 10 ug/mL), 0.636 ± 0.084 in assay [2] (agonist: LPS 0.1 ug/mL) and 1.67 ± 0.2 in assay [2] (agonist: MPLA […]). In assay [3], the viability score was 0.187 (inactive).

Turning to `Cc1cc(C)c(NC(=O)C2C3CCC4C(CCC32)C4(Cl)Cl)c(C)c1` (stereo unspecified), the NF-kB reporter in assay [1] (setting [4]) is 1.01 ± 0.11; in assay [1] (agonist: LPS 0.1 ug/mL), 1.03 ± 0.079; in assay [1] (agonist: MPLA […]), 1.02 ± 0.062. In addition, the figures for the IRF reporter in assay [2] (agonist: 3'3'-cGAMP 10 ug/mL), in assay [2] (agonist: LPS 0.1 ug/mL) and in assay [2] (agonist: MPLA […]) were 1.03 ± 0.027, 1.61 ± 0.14 and 1.1 ± 0.11, respectively. Further, the viability score in assay [3] is 1.01 (active).
